{"source": "PubChem BioAssay", "note": "Active and inactive are the calls of the source.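 The calls were made as follows: active = normalized viability below 100% at a tested concentration; inactive = the rest.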"}
{"experiment": "ovarian cancer cell viability with rucaparib, profiling panel, oncology-focused library, rucaparib conditional (AID 1508598)", "details": "patient-derived ovarian cancer cells, CellTiter-Glo viability, 144 h; at 5 µM; OCI-P5x cells; with rucaparib 20 µM; hits give low values; 100% = cells with rucaparib alone"}
{"smiles": "CCOC(=O)NCCCC(=O)NCCc1ccccc1", "viability": "83.3% (active)"}
{"smiles": "C[C@@]1(c2nc3c(C(N)=O)cccc3[nH]2)CCCN1", "viability": "80.7% (active)"}
{"smiles": "Cc1ccc(NC(=O)c2ccc(CN3CCN(C)CC3)cc2)cc1Nc1nc(-c2cccnc2)cs1", "viability": "84.2% (active)"}
{"smiles": "C[C@]12CC[C@H]3c4ccc(O)cc4CC[C@H]3[C@@H]1CCC2=O", "viability": "43.7% (active)"}
{"smiles": "O=C(NCC1(c2nc(-c3ccccc3)cs2)CCOCC1)c1cccc(-c2noc(C(F)(F)F)n2)c1", "viability": "78.7% (active)"}
{"experiment": "ovarian cancer cell viability with rucaparib, profiling panel, oncology-focused library, rucaparib conditional (AID 1508598)", "details": "patient-derived ovarian cancer cells, CellTiter-Glo viability, 144 h; at 5 µM; OCI-P5x cells; without rucaparib; hits give low values"}
{"smiles": "CCOC(=O)NCCCC(=O)NCCc1ccccc1", "viability": "89.3% (active)"}
{"smiles": "C[C@@]1(c2nc3c(C(N)=O)cccc3[nH]2)CCCN1", "viability": "91.4% (active)"}
{"smiles": "Cc1ccc(NC(=O)c2ccc(CN3CCN(C)CC3)cc2)cc1Nc1nc(-c2cccnc2)cs1", "viability": "82% (active)"}
{"smiles": "C[C@]12CC[C@H]3c4ccc(O)cc4CC[C@H]3[C@@H]1CCC2=O", "viability": "13.5% (active)"}
{"smiles": "O=C(NCC1(c2nc(-c3ccccc3)cs2)CCOCC1)c1cccc(-c2noc(C(F)(F)F)n2)c1", "viability": "84.2% (active)"}
